PfHsp40 yeast = restores yeast growth despite PfHsp40 toxicity. S. cerevisiae expressing PfHsp40, growth rescue, ATP luminescence. growth rescue, % at 12.5 µM. actives 0.68% (n = 340,000). AID 504582; in the data active = growth rescue above about 28%, passing the limit was not always enough;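 also: yeast W303a lacking pdr1 and pdr3 grown in galactose medium; growth measured after three days at 30 °C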
Mtb FBA inh = inhibitors of M. tuberculosis fructose-bisphosphate aldolase; actives 2.3% (n = 360,000); AID 588726; purified M. tuberculosis FBA, fluorescence read-out; P9WQA3; inhibition, % at 1 µM; in the data active = inhibition above about 27%;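 also: 0% = vehicle and 100% = reference inhibitor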
Target sequence (P9WQA3 whole entry, looked up): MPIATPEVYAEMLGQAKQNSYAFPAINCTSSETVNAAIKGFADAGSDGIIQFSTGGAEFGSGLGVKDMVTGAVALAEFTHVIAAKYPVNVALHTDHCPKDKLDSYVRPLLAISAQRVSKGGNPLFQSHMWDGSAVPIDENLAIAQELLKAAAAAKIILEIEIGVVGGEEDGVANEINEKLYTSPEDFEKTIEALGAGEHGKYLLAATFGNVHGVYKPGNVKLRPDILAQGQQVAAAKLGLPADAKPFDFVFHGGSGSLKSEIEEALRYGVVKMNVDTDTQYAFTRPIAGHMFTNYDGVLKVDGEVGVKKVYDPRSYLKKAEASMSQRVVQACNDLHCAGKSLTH
BJeLR lethal = kills HRASV12-expressing BJeLR cells. BJeLR (HRASV12) viability, CellTiter-Glo ATP luminescence, 48 h. inhibition, % (concentration not given with the values). actives 0.17% (n = 300,000). AID 1554; in the data active = inhibition above about 50%
PrP 5UTR inh = suppresses PrP 5' UTR mRNA reporter expression | cell-based PrP 5' UTR mRNA reporter, plate reader | inhibition, % (test concentration not listed) | actives 0.35% (n = 340,000) | AID 488862; in the data active = inhibition above about 52%; also: 0 = median of the neutral control wells
PrPC TRFRET = reduces human prion protein on the cell surface; P04156; cell surface PrPC, TR-FRET read-out; inhibition, % at 13.8 µM; actives 0.43% (n = 370,000); in the data active = inhibition above about 24%; also: 0% = median of the test wells and 100% = reference compound wells
GDH-TPI inh = inhibits GDH-TPI coupling enzymes, artifact for Mtb FBA screen | GDH-TPI coupled enzyme counterscreen, NADH absorbance | inhibition, % at 4.8 µM | actives 1.2% (n = 360,000) | AID 588335; in the data active = inhibition above about 30%;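 also: 0% = DMSO wells and 100% = wells lacking the enzyme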
Active calls of the source: *; ? = inconclusive; / = not tested or not shown; + = active, no number. Hits are enriched below; roughly 4.5% of the tested compounds scored in any of these assays.

SMILES	PfHsp40 yeast	Mtb FBA inh	BJeLR lethal	PrP 5UTR inh	PrPC TRFRET	GDH-TPI inh
COc1ccc(CCNC(=O)Nc2ccc3c(c2)[C@@]2(CC(=O)N(CC(C)C)C2c2ccccc2)C(=O)N3C)cc1OC (some centres undefined)	/	/	/	/	-7	/
CCC(=O)NC(=S)Nc1ccc(NC(=O)c2cc3ccccc3o2)c(OC)c1	0	1	-3	-28	7	32*
CCCCOCCCn1c(N)c(C(=O)OC(C)COC)c2nc3ccccc3nc21 (centres undefined)	0	121*	12	-11	-12	21
Cc1cc(C)c(S(=O)(=O)ON2C(=O)c3ccccc3C2=O)cc1C	4	37*	-5	-17	7	8
O=C1OCCN1C(=O)[C@H]1[C@H](c2ccc([N+](=O)[O-])cc2)C(c2ccccc2)=NN1c1ccc(Br)cc1	0	-1	/	-14	-2	2
CC1(C)CC(N2CCCCC2)=CC(=[N+]2CCCCC2)C1	-1	-4	14	-18	9	90*
O=C(N/N=C/c1cccc([N+](=O)[O-])c1O)c1cccs1	0	-9	-3	1	9	32*
CCn1c2ccccc2c2cc(C#N)c(N)nc21	/	106*	-19	/	-8	18
CCOC(=O)[C@@]12CCC3=C1N(CCC3)C(=O)[C@H](CC(=O)N1CCSCC1)C2	/	/	/	/	0	/
O=C(Nc1ccc(Cl)c(Cl)c1)C1CCN(c2nnc(-n3cccc3)s2)CC1	/	/	/	/	-2	/
CCOc1ccc(C(=O)N/N=C(\c2ccccc2)c2ccccn2)cc1	?	0	18	24	10	32*
C/C(=N\NC(=O)c1ccc(F)cc1)c1ccccn1	0	2	106*	11	11	9
Cc1onc(-c2c(Cl)cccc2Cl)c1C(=O)N/N=C(\N)COc1ccc(Cl)cc1	599*	-3	-3	2	13	4
COc1ccc(/C=N/N(C)c2cc(=O)n(C)c(=O)[nH]2)cc1OC	1	-2	-2	-8	1	46*
CCOc1ncccc1C(=O)N(C)CC(=O)Nc1ccc(C)cc1	-2	0	2	-31	1	0
C#CCCN([C@H](C(=O)OC)C(C)CC)S(=O)(=O)c1ccccc1Br (some centres undefined)	/	/	/	/	-3	/
O=C(Nc1cccc(C(=O)N2CCCc3ccccc32)c1)c1ccccc1	0	-2	-3	-10	7	0
Cn1c(=O)cc(OCC(=O)N2CCN(c3ccccc3Cl)CC2)c2ccccc21	/	/	/	/	-3	/
CC(=O)COc1ccc2c(C)c(C)c(=O)oc2c1	0	131*	-8	-14	5	12
CC(=O)CSc1nc2cc3c(cc2cc1C#N)OCCO3	1	3	21	-17	-9	33*
CC(=O)COc1ccc2c3c(c(=O)oc2c1C)CCCCC3	-3	115*	-7	-90	8	16
O=C(O)c1sc2cc(C(F)(F)F)cnc2c1-c1ccccn1	-1	146*	3	-7	10	12
COc1ccc(CCNC(=O)c2ccc(Br)o2)cc1Br	/	/	/	/	11	/
COc1ccc(-c2cc(-c3ccccc3)c(C#N)c(S(C)=O)n2)cc1 (centres undefined)	2	+	5	-14	-4	31*
O=C(Nc1ccc(OC(F)(F)F)cc1)Nc1c(-c2ccc(C(F)(F)F)cc2)nc2ncccn12	/	/	/	/	6	/
SMILES	PfHsp40 yeast	Mtb FBA inh	BJeLR lethal	PrP 5UTR inh	PrPC TRFRET	GDH-TPI inh
O=C(NCc1ccccc1)C1CCN(c2nc(-c3ccc(Br)cc3)cs2)CC1	/	/	/	/	10	/
Cc1cc(C)c(C)c(S(=O)(=O)ON2C(=O)c3ccccc3C2=O)c1C	0	35*	-1	-10	4	2
COc1ccc(N2CCN(c3ccc(C(=O)O)cc3[N+](=O)[O-])CC2)cc1	-1	6	9	-14	-13	-1
OC(c1ccccc1)c1nc(-c2ccc(F)c(Cl)c2)cs1 (centres undefined)	/	-3	/	/	4	3
COCCCNC(=O)c1ccc2c3c(onc13)-c1ccccc1C2=O	2	-1	51*	-69	/	2
O=c1cc(CN2CCOCC2)c2cc(Cl)c(O)cc2o1	-1	+	1	-17	-6	-1
CCOc1ccccc1-c1nc2c(C(C)(C)C)nn(C)c2c(=O)[nH]1	/	/	-13	/	/	/

Screening data from PubChem BioAssay.
